From PubChem BioAssay (NCI)
Compounds without any hit were thinned out: in the full panel of roughly 83,000, 20% have a hit.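 Step 1: grow cells in 96-well plates. Step 2: add test compound at a single concentration. Step 3: incubate 48 h. Step 4: record percent growth.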 The source made the active and inactive calls. Rule for the calls: active = growth percent below 10; inactive = the rest.

Key:
Assay in all cases: NCI-60 one-dose screen, 48 h (100 = growth as untreated, 0 = no growth, -100 = all killed)
Conditions in all cases: 10 µM unless noted
SK-MEL-2 melanoma = test system: SK-MEL-2 melanoma
SN12C renal = test system: SN12C renal
UO-31 renal = test system: UO-31 renal
TK-10 renal = test system: TK-10 renal
ACHN renal = test system: ACHN renal
A498 renal = test system: A498 renal
CCRF-CEM leukemia = test system: CCRF-CEM leukemia
MOLT-4 leukemia = test system: MOLT-4 leukemia
SR leukemia = test system: SR leukemia
RPMI-8226 leukemia = test system: RPMI-8226 leukemia
OVCAR-8 ovarian = test system: OVCAR-8 ovarian
OVCAR-5 ovarian = test system: OVCAR-5 ovarian
OVCAR-4 ovarian = test system: OVCAR-4 ovarian
SK-OV-3 ovarian = test system: SK-OV-3 ovarian
IGROV1 ovarian = test system: IGROV1 ovarian
OVCAR-3 ovarian = test system: OVCAR-3 ovarian
HS 578T breast = test system: HS 578T breast
NCI/ADR-RES ovarian = test system: NCI/ADR-RES ovarian
T-47D breast = test system: T-47D breast

Measured: growth

COc1ccc2nc(-c3ccc(Cl)cc3)cc(C(=O)N3N=C(c4ccc(N)cc4)CC3c3ccccc3)c2c1 (stereo not drawn)
active: OVCAR-3 ovarian 9.64%
inactive: SK-MEL-2 melanoma 43.2% | SN12C renal 57.8% | UO-31 renal 45.5% | TK-10 renal 68.1% | ACHN renal 52.8% | A498 renal 56.9% | CCRF-CEM leukemia 31.2% | MOLT-4 leukemia 43.2% | SR leukemia 25.1% | RPMI-8226 leukemia 29% | OVCAR-8 ovarian 54% | OVCAR-5 ovarian 80.9% | OVCAR-4 ovarian 65.8% | SK-OV-3 ovarian 46.1% | IGROV1 ovarian 53.9% | HS 578T breast 48.4% | NCI/ADR-RES ovarian 15.2% | T-47D breast 38.8%

C[C@H]1[C@H](C)CC[C@]2(C(=O)OCCCC[P+](c3ccccc3)(c3ccccc3)c3ccccc3)CC[C@]3(C)C(=CC[C@@H]4[C@@]5(C)CC[C@H](OC(=O)C(Cl)Cl)C(C)(C)[C@@H]5CC[C@]43C)[C@H]12
active: SK-MEL-2 melanoma -63.8% | SN12C renal -81% | UO-31 renal -93.9% | TK-10 renal -76.8% | ACHN renal -79.6% | A498 renal -82% | CCRF-CEM leukemia -16.6% | MOLT-4 leukemia -49.8% | SR leukemia -49.4% | RPMI-8226 leukemia -53.3% | OVCAR-8 ovarian -36.8% | OVCAR-5 ovarian -52.2% | OVCAR-4 ovarian -12.1% | SK-OV-3 ovarian -15.5% | IGROV1 ovarian -51.8% | OVCAR-3 ovarian -88.8% | HS 578T breast -20.1% | T-47D breast -23.8%
inactive: NCI/ADR-RES ovarian 36.8%

Cc1ccccc1NC(=O)c1sc2nc(C)c(C(C)O)cc2c1N (stereo not drawn)
inactive: SK-MEL-2 melanoma 34.4% | SN12C renal 51.3% | UO-31 renal 69.6% | TK-10 renal 51.5% | ACHN renal 78.3% | A498 renal 47.9% | MOLT-4 leukemia 32.6% | RPMI-8226 leukemia 64.1% | OVCAR-8 ovarian 58.1% | OVCAR-5 ovarian 87.8% | OVCAR-4 ovarian 92.9% | SK-OV-3 ovarian 47.5% | IGROV1 ovarian 57.6% | OVCAR-3 ovarian 27.8% | HS 578T breast 53.3% | NCI/ADR-RES ovarian 29.4% | T-47D breast 54%
active: SR leukemia 4.46%

N#Cc1c(-c2ccc(F)cc2)nc(N=Nc2c(O)[nH]c3ccc(Cl)cc23)nc1N1CCOCC1
inactive: SK-MEL-2 melanoma 64% | TK-10 renal 11.6% | ACHN renal 14.6% | A498 renal 51.2% | CCRF-CEM leukemia 58.7% | MOLT-4 leukemia 48.5% | SR leukemia 47% | RPMI-8226 leukemia 80.1% | OVCAR-8 ovarian 19.1% | OVCAR-5 ovarian 84.5% | SK-OV-3 ovarian 17.2% | IGROV1 ovarian 29.3% | OVCAR-3 ovarian 21.6% | HS 578T breast 15.5% | NCI/ADR-RES ovarian 16.4% | T-47D breast 46.7%
active: SN12C renal -9.86% | UO-31 renal 6.44% | OVCAR-4 ovarian -37.7%

COC(=O)CCc1cc(O)c2c(c1)[C@@H](C(=O)OC)[C@H](c1ccc(O)c(O)c1)O2
inactive: SK-MEL-2 melanoma 47.8% | SN12C renal 95.1% | UO-31 renal 67.7% | TK-10 renal 90.6% | ACHN renal 98.2% | A498 renal 98% | CCRF-CEM leukemia 53.6% | MOLT-4 leukemia 47.7% | SR leukemia 36% | RPMI-8226 leukemia 80.5% | OVCAR-8 ovarian 90.6% | OVCAR-5 ovarian 98.3% | OVCAR-4 ovarian 83% | SK-OV-3 ovarian 97.4% | IGROV1 ovarian 88.1% | OVCAR-3 ovarian 27.5% | HS 578T breast 74.3% | NCI/ADR-RES ovarian 87.8% | T-47D breast 66%

COc1ccc(/C=C/C(=O)Nc2ncnc3nc[nH]c23)cc1
inactive: SK-MEL-2 melanoma 96.2% | SN12C renal 96.2% | TK-10 renal 103% | ACHN renal 111% | A498 renal 108% | CCRF-CEM leukemia 79.2% | MOLT-4 leukemia 68.9% | SR leukemia 73.4% | RPMI-8226 leukemia 99% | OVCAR-8 ovarian 103% | OVCAR-5 ovarian 118% | OVCAR-4 ovarian 98.8% | SK-OV-3 ovarian 113% | IGROV1 ovarian 105% | OVCAR-3 ovarian 104% | HS 578T breast 101% | NCI/ADR-RES ovarian 96.6%

COc1cc(/C=C/C(=O)/C=C/c2cc3ccc(Cl)cc3[nH]c2=O)ccc1O
inactive: SK-MEL-2 melanoma 89.1% | SN12C renal 63.9% | UO-31 renal 60.3% | TK-10 renal 98% | ACHN renal 64.8% | A498 renal 78.8% | CCRF-CEM leukemia 23% | MOLT-4 leukemia 30.3% | SR leukemia 10.8% | OVCAR-5 ovarian 103% | OVCAR-4 ovarian 68% | SK-OV-3 ovarian 105% | IGROV1 ovarian 40.7% | OVCAR-3 ovarian 42.4% | HS 578T breast 73.8% | NCI/ADR-RES ovarian 41% | T-47D breast 88.8%
active: RPMI-8226 leukemia 4.64% | OVCAR-8 ovarian 6.97%

COc1ccc(Nc2cc(NC(=O)CNc3cc(OC)c(Cl)c(OC)c3Cl)ncn2)cc1
inactive: SK-MEL-2 melanoma 84.8% | SN12C renal 89.2% | UO-31 renal 59.6% | TK-10 renal 93.1% | ACHN renal 78.8% | CCRF-CEM leukemia 89.3% | SR leukemia 78.1% | RPMI-8226 leukemia 62.5% | OVCAR-8 ovarian 78.2% | OVCAR-5 ovarian 88.1% | OVCAR-4 ovarian 80.1% | SK-OV-3 ovarian 79.8% | IGROV1 ovarian 74.2% | OVCAR-3 ovarian 81.6% | HS 578T breast 83.4% | NCI/ADR-RES ovarian 84.8% | T-47D breast 47.1%
active: A498 renal -1.25%
